Of roughly 8,800 targets only a part is listed; those with a hit were picked by preference. About 0.5% of all pairs of compound and target were hits.
Columns and labels:
Assay in all cases: log2 fold change, soluble protein after heating vs DMSO (PISA); higher = thermal stabilisation; K562 lysate, 10 uM; active = over 0.2 and 3.5 SD of the protein, either way, in both replicates (recomputed)
lapatinib = compound: CS(=O)(=O)CCNCc1ccc(-c2ccc3ncnc(Nc4ccc(OCc5cccc(F)c5)c(Cl)c4)c3c2)o1 [lapatinib]
Procedure, shortened: (§1)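 The values are log-two fold changes in thermal stability compared with solvent controls and come from duplicates. They were obtained by TMTpro 16plex LC-MS/MS, with channel sums equalised, on the supernatant after 21,000xg for 90 min. That supernatant came from crude K562 extract at 1 mg/mL protein treated with 10 μM compound for 30 min, heated for 3 min across 48°C-58°C, pooled and brought to 0.5% NP-40 at 4°C.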

pictilisib = compound: CS(=O)(=O)N1CCN(Cc2cc3nc(-c4cccc5[nH]ncc45)nc(N4CCOCC4)c3s2)CC1 [pictilisib]
Procedure, shortened: as §1

crizotinib = compound: C[C@@H](Oc1cc(-c2cnn(C3CCNCC3)c2)cnc1N)c1c(Cl)ccc(F)c1Cl [crizotinib]
Procedure, shortened: as §1

[1] = compound: C[C@H](C1=CC=C(C=C1)C(=O)NC2=C3C=CNC3=NC=C2)N
Procedure, shortened: as §1

duvelisib = compound: C[C@H](Nc1ncnc2nc[nH]c12)c1cc2cccc(Cl)c2c(=O)n1-c1ccccc1 [duvelisib]
Procedure, shortened: as §1

gandotinib = compound: Cc1cc(Nc2cc(CN3CCOCC3)c3nc(C)c(Cc4ccc(Cl)cc4F)n3n2)n[nH]1 [gandotinib]
Procedure, shortened: as §1

tozasertib = compound: Cc1cc(Nc2cc(N3CCN(C)CC3)nc(Sc3ccc(NC(=O)C4CC4)cc3)n2)n[nH]1 [tozasertib]
Procedure, shortened: as §1

doramapimod = compound: Cc1ccc(-n2nc(C(C)(C)C)cc2NC(=O)Nc2ccc(OCCN3CCOCC3)c3ccccc23)cc1 [doramapimod]
Procedure, shortened: as §1

bafetinib = compound: Cc1ccc(NC(=O)c2ccc(CN3CC[C@H](N(C)C)C3)c(C(F)(F)F)c2)cc1Nc1nccc(-c2cncnc2)n1 [bafetinib]
Procedure, shortened: as §1

[2] = compound: Cc1cccc(CC(=O)N2CCc3c2ccc(-c2cn(C)c4ncnc(N)c24)c3F)n1
Procedure, shortened: as §1

Measured: log2 fold change

MSH3 (UniProt P20585)
Chain of UniProt P20585 (P20585 whole entry, looked up): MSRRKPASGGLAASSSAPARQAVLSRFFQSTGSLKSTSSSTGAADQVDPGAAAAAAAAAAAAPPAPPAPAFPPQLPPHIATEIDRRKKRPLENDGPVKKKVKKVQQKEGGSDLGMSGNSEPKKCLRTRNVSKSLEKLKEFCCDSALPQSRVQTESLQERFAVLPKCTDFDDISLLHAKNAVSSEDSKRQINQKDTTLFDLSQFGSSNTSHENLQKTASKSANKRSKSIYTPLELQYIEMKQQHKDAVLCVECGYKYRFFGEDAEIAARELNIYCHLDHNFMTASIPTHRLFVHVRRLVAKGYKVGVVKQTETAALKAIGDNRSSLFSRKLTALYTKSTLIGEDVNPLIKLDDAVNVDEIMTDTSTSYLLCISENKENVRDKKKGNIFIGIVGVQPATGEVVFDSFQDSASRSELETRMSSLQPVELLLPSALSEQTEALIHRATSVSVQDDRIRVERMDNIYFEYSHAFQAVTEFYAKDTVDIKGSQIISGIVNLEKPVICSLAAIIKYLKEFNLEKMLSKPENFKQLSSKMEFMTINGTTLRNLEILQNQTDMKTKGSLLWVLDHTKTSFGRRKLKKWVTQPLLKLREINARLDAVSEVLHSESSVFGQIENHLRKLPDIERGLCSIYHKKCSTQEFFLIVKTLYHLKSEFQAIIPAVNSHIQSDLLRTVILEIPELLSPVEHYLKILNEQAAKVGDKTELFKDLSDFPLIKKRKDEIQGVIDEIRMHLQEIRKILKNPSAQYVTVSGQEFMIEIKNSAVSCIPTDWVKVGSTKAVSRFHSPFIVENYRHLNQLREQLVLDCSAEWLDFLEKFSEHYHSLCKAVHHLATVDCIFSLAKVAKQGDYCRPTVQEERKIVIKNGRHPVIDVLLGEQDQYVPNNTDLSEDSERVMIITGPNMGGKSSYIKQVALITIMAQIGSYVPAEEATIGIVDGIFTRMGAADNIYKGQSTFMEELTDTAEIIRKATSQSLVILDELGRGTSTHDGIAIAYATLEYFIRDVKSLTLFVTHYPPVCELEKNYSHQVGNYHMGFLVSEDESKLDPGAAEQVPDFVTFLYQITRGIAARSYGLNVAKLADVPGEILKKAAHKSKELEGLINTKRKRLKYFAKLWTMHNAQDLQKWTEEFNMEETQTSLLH
inactive: lapatinib -0.021 | pictilisib -0.005 | crizotinib -0.004 | [1] -0.018 | duvelisib -0.001 | gandotinib -0.019 | tozasertib 0.021 | doramapimod 0.019 | bafetinib -0.003 | [2] 0.028

NUMB (UniProt P49757)
inactive: lapatinib 0.033 | pictilisib 0.023 | crizotinib 0.02 | [1] -0.057 | duvelisib 0.029 | gandotinib 0.097 | tozasertib 0.047 | doramapimod 0.125 | bafetinib -0.069 | [2] 0.038

NCAPG (UniProt Q9BPX3)
inactive: lapatinib -0.029 | pictilisib 0 | crizotinib -0.074 | [1] -0.028 | duvelisib -0.007 | gandotinib -0.094 | tozasertib -0.011 | doramapimod 0.026 | bafetinib -0.035 | [2] 0.011

ORC2 (UniProt Q13416)
inactive: lapatinib 0.016 | pictilisib -0.049 | crizotinib -0.074 | [1] 0.063 | duvelisib -0.068 | gandotinib -0.087 | tozasertib -0.017 | doramapimod -0.007 | bafetinib -0.034 | [2] 0.011

PAXBP1 (UniProt Q9Y5B6)
inactive: lapatinib 0.002 | pictilisib -0.077 | crizotinib -0.027 | [1] -0.037 | duvelisib -0.008 | gandotinib -0.029 | tozasertib 0.012 | doramapimod 0.038 | bafetinib -0.024 | [2] 0.002

NARS2 (UniProt Q96I59)
inactive: lapatinib 0.039 | pictilisib -0.132 | crizotinib -0.034 | [1] 0.039 | duvelisib -0.002 | gandotinib -0.058 | tozasertib 0.013 | doramapimod -0.01 | bafetinib -0.053 | [2] 0.024

NUP133 (UniProt Q8WUM0)
Chain of UniProt Q8WUM0 (Q8WUM0 whole entry, looked up): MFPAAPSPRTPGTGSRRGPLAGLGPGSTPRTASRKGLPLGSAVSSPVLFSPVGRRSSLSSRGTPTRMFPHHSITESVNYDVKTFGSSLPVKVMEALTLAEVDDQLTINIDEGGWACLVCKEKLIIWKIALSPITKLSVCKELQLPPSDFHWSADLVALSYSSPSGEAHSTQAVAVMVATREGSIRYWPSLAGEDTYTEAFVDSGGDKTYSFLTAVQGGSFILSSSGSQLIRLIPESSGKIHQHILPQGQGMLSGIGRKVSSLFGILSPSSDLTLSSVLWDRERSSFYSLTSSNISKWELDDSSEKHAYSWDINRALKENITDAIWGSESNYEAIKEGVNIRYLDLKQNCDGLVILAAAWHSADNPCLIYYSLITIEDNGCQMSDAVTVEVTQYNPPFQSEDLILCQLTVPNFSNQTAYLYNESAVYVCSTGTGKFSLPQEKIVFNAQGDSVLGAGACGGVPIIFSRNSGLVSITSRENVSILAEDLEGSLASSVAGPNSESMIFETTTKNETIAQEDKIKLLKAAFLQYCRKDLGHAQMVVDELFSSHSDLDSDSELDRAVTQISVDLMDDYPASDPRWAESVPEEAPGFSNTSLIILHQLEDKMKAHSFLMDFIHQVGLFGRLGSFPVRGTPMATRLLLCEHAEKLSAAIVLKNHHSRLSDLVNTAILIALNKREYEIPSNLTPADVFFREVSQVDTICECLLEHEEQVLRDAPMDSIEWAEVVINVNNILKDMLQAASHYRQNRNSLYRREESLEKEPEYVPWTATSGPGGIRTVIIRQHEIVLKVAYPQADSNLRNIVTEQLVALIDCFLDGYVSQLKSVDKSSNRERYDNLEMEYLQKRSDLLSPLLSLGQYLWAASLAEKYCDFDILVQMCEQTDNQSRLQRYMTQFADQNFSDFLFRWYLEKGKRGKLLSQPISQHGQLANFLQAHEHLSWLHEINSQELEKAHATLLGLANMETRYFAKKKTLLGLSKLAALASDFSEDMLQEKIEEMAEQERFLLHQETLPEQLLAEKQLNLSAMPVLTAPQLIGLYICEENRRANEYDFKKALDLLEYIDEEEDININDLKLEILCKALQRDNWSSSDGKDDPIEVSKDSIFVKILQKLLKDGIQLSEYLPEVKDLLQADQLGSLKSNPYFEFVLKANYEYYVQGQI
active: gandotinib 0.251
inactive: lapatinib -0.007 | pictilisib -0.01 | crizotinib -0.093 | [1] -0.075 | duvelisib -0.01 | tozasertib 0.042 | doramapimod 0.061 | bafetinib -0.074 | [2] 0.218

PAGE4 (UniProt O60829)
Chain of UniProt O60829 (O60829 whole entry, looked up): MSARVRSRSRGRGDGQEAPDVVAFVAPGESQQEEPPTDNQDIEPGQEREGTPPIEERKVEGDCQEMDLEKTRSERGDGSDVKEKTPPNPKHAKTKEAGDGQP
active: [1] 0.344
inactive: lapatinib -0.012 | pictilisib -0.05 | crizotinib -0.028 | duvelisib 0.091 | gandotinib -0.102 | tozasertib -0.023 | doramapimod 0.11 | bafetinib -0.004 | [2] -0.134

NIPSNAP3A (UniProt Q9UFN0)
active: [1] 0.466 | [2] -0.276
inactive: lapatinib -0.007 | pictilisib -0.031 | crizotinib 0.021 | duvelisib 0.03 | gandotinib -0.197 | tozasertib -0.011 | doramapimod -0.029 | bafetinib 0.061

NAA30 (UniProt Q147X3)
inactive: lapatinib -0.021 | pictilisib -0.028 | crizotinib -0.01 | [1] -0.025 | duvelisib -0.037 | gandotinib 0.012 | tozasertib 0.015 | doramapimod -0.028 | bafetinib 0.042 | [2] 0.06

NAT1 (UniProt P18440)
Chain of UniProt P18440 (P18440 whole entry, looked up): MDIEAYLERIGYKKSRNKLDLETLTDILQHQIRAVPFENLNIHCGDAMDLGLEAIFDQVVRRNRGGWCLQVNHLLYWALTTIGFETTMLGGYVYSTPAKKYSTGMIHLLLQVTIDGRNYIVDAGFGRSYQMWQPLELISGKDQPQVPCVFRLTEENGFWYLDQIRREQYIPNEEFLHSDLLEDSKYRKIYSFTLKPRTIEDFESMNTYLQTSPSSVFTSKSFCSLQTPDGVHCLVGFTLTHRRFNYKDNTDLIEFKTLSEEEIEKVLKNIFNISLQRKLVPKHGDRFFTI
inactive: lapatinib 0.026 | pictilisib 0.111 | crizotinib -0.227 | [1] -0.089 | duvelisib 0.006 | gandotinib 0.004 | tozasertib -0.048 | doramapimod 0.058 | bafetinib 0.006 | [2] 0.083

OARD1 (UniProt Q9Y530)
Chain of UniProt Q9Y530 (Q9Y530 whole entry, looked up): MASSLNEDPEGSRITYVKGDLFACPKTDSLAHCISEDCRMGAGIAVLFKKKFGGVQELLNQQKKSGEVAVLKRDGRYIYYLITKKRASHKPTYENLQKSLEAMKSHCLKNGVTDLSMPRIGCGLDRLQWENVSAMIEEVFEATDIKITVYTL
inactive: lapatinib -0.001 | pictilisib -0.011 | crizotinib -0.003 | [1] -0.022 | duvelisib -0.015 | gandotinib -0.012 | tozasertib 0.042 | doramapimod 0.035 | bafetinib -0.023 | [2] 0.037

PAFAH1B3 (UniProt Q15102)
Chain of UniProt Q15102 (Q15102 whole entry, looked up): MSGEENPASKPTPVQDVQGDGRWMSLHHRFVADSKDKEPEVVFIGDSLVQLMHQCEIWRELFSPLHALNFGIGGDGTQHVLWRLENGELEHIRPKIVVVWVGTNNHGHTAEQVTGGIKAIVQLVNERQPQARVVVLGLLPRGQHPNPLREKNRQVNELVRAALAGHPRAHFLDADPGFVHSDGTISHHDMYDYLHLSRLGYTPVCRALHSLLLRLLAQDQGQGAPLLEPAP
inactive: lapatinib -0.034 | pictilisib -0.024 | crizotinib -0.01 | [1] -0.016 | duvelisib -0.024 | gandotinib -0.001 | tozasertib 0.054 | doramapimod 0 | bafetinib 0.048 | [2] -0.001

NUDT5 (UniProt Q9UKK9)
inactive: lapatinib 0.003 | pictilisib -0.036 | crizotinib 0.007 | duvelisib 0.051 | gandotinib 0.211 | tozasertib -0.018 | doramapimod -0.015 | bafetinib -0.016 | [2] 0.212
active: [1] -0.299

NDC1 (UniProt Q9BTX1)
inactive: lapatinib -0.087 | pictilisib -0.012 | crizotinib -0.027 | duvelisib -0.044 | gandotinib 0.185 | tozasertib -0.01 | doramapimod -0.001 | bafetinib -0.066
active: [1] -0.333 | [2] 0.296

OTC (UniProt P00480)
inactive: lapatinib -0.118 | pictilisib -0.026 | crizotinib -0.273 | duvelisib 0.159 | gandotinib -0.003 | tozasertib 0.161 | doramapimod 0.168 | bafetinib -0.412 | [2] 0.377
active: [1] -4.33

NFKBIB (UniProt Q15653)
Chain of UniProt Q15653 (Q15653 whole entry, looked up): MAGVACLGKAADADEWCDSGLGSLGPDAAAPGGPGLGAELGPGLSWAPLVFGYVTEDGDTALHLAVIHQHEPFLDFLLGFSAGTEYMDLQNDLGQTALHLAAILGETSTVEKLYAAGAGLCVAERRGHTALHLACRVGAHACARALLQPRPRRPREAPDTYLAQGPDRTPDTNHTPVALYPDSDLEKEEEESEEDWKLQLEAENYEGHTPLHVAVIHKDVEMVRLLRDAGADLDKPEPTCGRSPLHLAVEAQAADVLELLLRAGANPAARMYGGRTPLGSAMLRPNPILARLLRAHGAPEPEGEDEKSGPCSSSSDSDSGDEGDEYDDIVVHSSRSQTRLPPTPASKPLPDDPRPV
inactive: lapatinib 0.093 | pictilisib -0.011 | crizotinib -0.055 | duvelisib 0.004 | gandotinib 0.095 | tozasertib -0.024 | doramapimod 0.024 | bafetinib -0.049 | [2] 0.127
active: [1] -0.36

PAK4 (UniProt O96013)
inactive: lapatinib -0.147 | pictilisib 0.139 | crizotinib 0.037 | [1] 0.163 | duvelisib 0.05 | tozasertib 0.18 | doramapimod -0.236 | bafetinib -0.011 | [2] -0.12
active: gandotinib 0.709

NUP98 (UniProt P52948)
inactive: lapatinib 0.007 | pictilisib -0.041 | crizotinib 0.017 | [1] -0.014 | duvelisib -0.04 | gandotinib 0.01 | tozasertib -0.033 | doramapimod -0.024 | bafetinib -0.024 | [2] 0.043

NCOR2 (UniProt C9J0Q5)
inactive: lapatinib 0.063 | pictilisib -0.028 | crizotinib 0.116 | [1] 0.018 | duvelisib -0.014 | gandotinib -0.055 | tozasertib 0.011 | doramapimod -0.052 | bafetinib 0.079 | [2] -0.07

NFKBIE (UniProt O00221)
inactive: lapatinib 0.03 | pictilisib 0.002 | crizotinib -0.027 | [1] 0.066 | duvelisib 0.03 | gandotinib -0.02 | tozasertib 0.07 | doramapimod 0.031 | bafetinib 0.012 | [2] 0.096

MTA2 (UniProt O94776)
inactive: lapatinib -0.003 | pictilisib 0.017 | crizotinib 0 | [1] 0.013 | duvelisib 0 | gandotinib -0.033 | tozasertib -0.016 | doramapimod 0.031 | bafetinib -0.009 | [2] 0.021

NCAPH (UniProt Q15003)
Chain of UniProt Q15003 (Q15003 whole entry, looked up): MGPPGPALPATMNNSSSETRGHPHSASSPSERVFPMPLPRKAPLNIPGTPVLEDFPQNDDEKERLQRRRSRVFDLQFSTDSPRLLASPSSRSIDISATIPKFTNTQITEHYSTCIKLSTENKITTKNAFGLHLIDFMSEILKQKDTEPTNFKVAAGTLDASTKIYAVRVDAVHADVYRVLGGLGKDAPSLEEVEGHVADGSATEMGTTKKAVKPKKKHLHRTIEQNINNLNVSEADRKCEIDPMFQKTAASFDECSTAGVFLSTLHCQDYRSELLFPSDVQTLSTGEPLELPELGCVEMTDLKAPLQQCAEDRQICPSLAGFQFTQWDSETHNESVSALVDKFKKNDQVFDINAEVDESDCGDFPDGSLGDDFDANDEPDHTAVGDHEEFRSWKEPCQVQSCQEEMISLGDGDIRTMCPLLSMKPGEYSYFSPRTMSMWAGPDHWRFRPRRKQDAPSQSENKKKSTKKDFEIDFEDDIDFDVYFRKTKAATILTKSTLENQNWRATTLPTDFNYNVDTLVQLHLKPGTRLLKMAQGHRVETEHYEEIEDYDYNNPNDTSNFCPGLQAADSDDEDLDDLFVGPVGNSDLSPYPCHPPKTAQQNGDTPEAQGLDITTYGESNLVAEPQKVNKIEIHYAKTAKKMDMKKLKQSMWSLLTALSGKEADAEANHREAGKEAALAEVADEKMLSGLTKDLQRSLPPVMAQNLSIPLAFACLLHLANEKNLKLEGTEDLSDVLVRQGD
inactive: lapatinib -0.012 | pictilisib 0.005 | crizotinib -0.019 | [1] -0.015 | duvelisib 0.046 | gandotinib -0.101 | tozasertib 0 | doramapimod 0.036 | bafetinib -0.013 | [2] 0.028

NFATC2 (UniProt Q13469)
inactive: lapatinib -0.003 | pictilisib 0.03 | crizotinib -0.021 | [1] 0.085 | duvelisib -0.017 | gandotinib 0.133 | tozasertib 0 | doramapimod 0.059 | bafetinib -0.02 | [2] 0.117

NELFCD (UniProt Q8IXH7)
Chain of UniProt Q8IXH7 (Q8IXH7 whole entry, looked up): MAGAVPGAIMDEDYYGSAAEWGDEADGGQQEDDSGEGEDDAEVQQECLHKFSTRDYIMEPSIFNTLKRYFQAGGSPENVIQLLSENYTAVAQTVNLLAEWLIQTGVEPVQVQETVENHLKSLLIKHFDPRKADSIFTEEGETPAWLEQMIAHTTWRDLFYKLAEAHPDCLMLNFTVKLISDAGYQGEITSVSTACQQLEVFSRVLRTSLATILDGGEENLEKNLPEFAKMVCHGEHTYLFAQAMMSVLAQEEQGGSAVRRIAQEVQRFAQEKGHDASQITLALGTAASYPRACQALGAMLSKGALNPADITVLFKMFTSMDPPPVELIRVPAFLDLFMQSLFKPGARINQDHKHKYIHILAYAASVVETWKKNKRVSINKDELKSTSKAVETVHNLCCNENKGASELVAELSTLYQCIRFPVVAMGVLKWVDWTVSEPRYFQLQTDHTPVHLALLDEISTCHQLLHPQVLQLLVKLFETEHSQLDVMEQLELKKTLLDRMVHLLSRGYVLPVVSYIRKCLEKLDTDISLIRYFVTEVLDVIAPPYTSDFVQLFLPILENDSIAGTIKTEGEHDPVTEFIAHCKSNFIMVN
inactive: lapatinib -0.035 | pictilisib -0.048 | crizotinib -0.043 | [1] 0.074 | duvelisib 0.017 | gandotinib -0.087 | tozasertib -0.025 | doramapimod 0.045 | bafetinib -0.105 | [2] -0.029

NEK7 (UniProt Q8TDX7)
inactive: lapatinib -0.035 | pictilisib -0.018 | crizotinib -0.045 | [1] -0.062 | duvelisib -0.026 | gandotinib -0.031 | tozasertib -0.022 | doramapimod 0.016 | bafetinib -0.026 | [2] 0.15

NTMT1 (UniProt Q9BV86)
Chain of UniProt Q9BV86 (Q9BV86 whole entry, looked up): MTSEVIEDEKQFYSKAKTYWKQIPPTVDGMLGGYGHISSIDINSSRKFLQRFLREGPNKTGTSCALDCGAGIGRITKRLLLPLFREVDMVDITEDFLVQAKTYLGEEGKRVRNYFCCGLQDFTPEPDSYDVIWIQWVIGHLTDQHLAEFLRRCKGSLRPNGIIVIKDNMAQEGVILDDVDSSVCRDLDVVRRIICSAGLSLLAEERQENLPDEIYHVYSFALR
inactive: lapatinib -0.008 | pictilisib -0.008 | crizotinib -0.009 | [1] 0.079 | duvelisib -0.026 | gandotinib -0.113 | tozasertib -0.041 | doramapimod 0.025 | bafetinib 0.025 | [2] -0.045

NOSTRIN (UniProt Q8IVI9)
inactive: lapatinib -0.022 | pictilisib -0.011 | crizotinib 0.06 | [1] 0.017 | duvelisib 0.047 | gandotinib -0.047 | tozasertib 0.058 | doramapimod -0.03 | bafetinib -0.078 | [2] -0.012

MT-ND1 (UniProt P03886)
active: [1] -0.342
inactive: lapatinib -0.025 | pictilisib -0.03 | crizotinib -0.062 | duvelisib -0.052 | gandotinib 0.061 | tozasertib -0.074 | doramapimod 0.041 | bafetinib 0.022 | [2] 0.007

PBK (UniProt Q96KB5)
inactive: lapatinib -0.024 | pictilisib -0.011 | crizotinib -0.005 | [1] 0.013 | duvelisib -0.006 | gandotinib -0.066 | tozasertib -0.005 | doramapimod -0.021 | bafetinib -0.02 | [2] -0.01

Source: the supplement of paper PMC10849652
